In PubChem BioAssay AID1159580 (chemical genetic matrix, 2015):
The campaign covered roughly 5,500 compounds. About 2,000 (36%) were called active. Not shown: some 18% with an inconclusive outcome. Rule as the data show it: active = normalized growth mostly below about 0.91 (no sharp cut-off); inconclusive = no clear call, values can overlap the other calls; inactive = mostly above about 0.92. The list shows a part of the results.

Experiment: chemical genetic growth profiling, strain panel (AID 1159580);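 also: tested at 20 µM; growth read once vehicle control cultures reached saturation at 30 °C; 1 = growth at the plate median or of vehicle wells; lower values mean less growth of the strain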
Conditions: growth OD

Measured: normalized growth

CC1CCc2cc(F)cc3c(=O)c(C(=O)O)cn1c23 (configuration not stated)
inactive: S. cerevisiae deletion strains, locus YJR075W, strain HOC1, hits give low values 0.967 | S. cerevisiae deletion strains, locus YKL009W, strain mrt4, hits give low values 0.957 | S. cerevisiae deletion strains, locus YKL068W, hits give low values 0.985 | S. cerevisiae deletion strains, locus YKL085W, strain MDH1 (second series), hits give low values 0.974 | S. cerevisiae deletion strains, locus YKL085W, strain MDH1, hits give low values 0.974 | S. cerevisiae deletion strains, locus YKL160W, strain elf1, hits give low values 0.971 | S. cerevisiae deletion strains, locus YKL190W, strain CNB1, hits give low values 0.991 | S. cerevisiae deletion strains, locus YKR001C, strain vps1, hits give low values 0.998 | S. cerevisiae deletion strains, locus YKR026C, strain gcn3, hits give low values 0.989 | S. cerevisiae deletion strains, locus YKR091W, strain srl3, hits give low values 0.994 | S. cerevisiae deletion strains, locus YLL001W, strain dnm1, hits give low values 0.966 | S. cerevisiae deletion strains, locus YLL026W, hits give low values 0.995 | S. cerevisiae deletion strains, locus YLL041C, strain sdh2, hits give low values 0.989 | S. cerevisiae deletion strains, locus YLR027C, strain aat2, hits give low values 0.988 | S. cerevisiae deletion strains, locus YLR039C, strain RIC1, hits give low values 0.892 | S. cerevisiae deletion strains, locus YLR058C, strain SHM2, hits give low values 0.983 | S. cerevisiae deletion strains, locus YLR102C, strain apc9, hits give low values 0.982 | S. cerevisiae deletion strains, locus YLR113W, strain HOG1, hits give low values 0.955 | S. cerevisiae deletion strains, locus YLR221C, strain rsa3, hits give low values 0.973 | S. cerevisiae deletion strains, locus YLR258W, strain gsy2, hits give low values 0.982 | S. cerevisiae deletion strains, locus YLR262C, strain YPT6 (second series), hits give low values 0.952 | S. cerevisiae deletion strains, locus YLR262C, strain YPT6, hits give low values 0.867 | S. cerevisiae deletion strains, locus YLR268W, strain sec22, hits give low values 0.894 | S. cerevisiae deletion strains, locus YLR320W, strain mms22, hits give low values 0.972 | S. cerevisiae deletion strains, locus YLR330W, strain CHS5, hits give low values 1.01 | S. cerevisiae deletion strains, locus YLR342W, strain FKS1 (second series), hits give low values 0.978 | S. cerevisiae deletion strains, locus YLR342W, strain FKS1, hits give low values 0.978 | S. cerevisiae deletion strains, locus YLR357W, strain rsc2, hits give low values 0.923 | S. cerevisiae deletion strains, locus YLR370C, strain arc18, hits give low values 0.991 | S. cerevisiae deletion strains, locus YLR371W, strain rom2, hits give low values 0.965 | S. cerevisiae deletion strains, locus YLR384C, strain iki3, hits give low values 0.985 | S. cerevisiae deletion strains, locus YLR418C, strain cdc73, hits give low values 0.96 | S. cerevisiae deletion strains, locus YML016C, strain PPZ1, hits give low values 0.986 | S. cerevisiae deletion strains, locus YML032C, strain rad52, hits give low values 0.95 | S. cerevisiae deletion strains, locus YML120C, strain ndi1, hits give low values 0.975 | S. cerevisiae deletion strains, locus YML124C, strain tub3, hits give low values 0.994 | S. cerevisiae deletion strains, locus YMR058W, strain fet3, hits give low values 0.998 | S. cerevisiae deletion strains, locus YMR078C, strain ctf18, hits give low values 0.961 | S. cerevisiae deletion strains, locus YMR125W, strain sto1, hits give low values 0.978 | S. cerevisiae deletion strains, locus YMR129W, hits give low values 0.992 | S. cerevisiae deletion strains, locus YMR205C, strain PFK2, hits give low values 0.968 | S. cerevisiae deletion strains, locus YMR223W, strain ubp8, hits give low values 0.992 | S. cerevisiae deletion strains, locus YMR231W, strain pep5, hits give low values 0.991 | S. cerevisiae deletion strains, locus YMR263W, strain SAP30, hits give low values 0.964 | S. cerevisiae deletion strains, locus YMR307W, strain GAS1, hits give low values 1.02 | S. cerevisiae deletion strains, locus YNL067W, strain RPL9B, hits give low values 0.962 | S. cerevisiae deletion strains, locus YNL071W, strain lat1, hits give low values 0.998 | S. cerevisiae deletion strains, locus YNL128W, strain TEP1, hits give low values 0.976 | S. cerevisiae deletion strains, locus YNL153C, strain GIM3, hits give low values 0.972 | S. cerevisiae deletion strains, locus YNL183C, strain NPR1, hits give low values 0.904 | S. cerevisiae deletion strains, locus YNL209W, strain ssb2, hits give low values 0.996 | S. cerevisiae deletion strains, locus YNL233W, strain BNI4, hits give low values 0.968 | S. cerevisiae deletion strains, locus YNL248C, strain rpa49, hits give low values 0.971 | S. cerevisiae deletion strains, locus YNL250W, strain rad50, hits give low values 0.973 | S. cerevisiae deletion strains, locus YNL271C, strain bni1, hits give low values 0.962 | S. cerevisiae deletion strains, locus YNL298W, strain CLA4, hits give low values 0.957 | S. cerevisiae deletion strains, locus YNL307C, strain MCK1, hits give low values 0.983 | S. cerevisiae deletion strains, locus YNL322C, strain KRE1 (second series), hits give low values 0.995 | S. cerevisiae deletion strains, locus YNL322C, strain KRE1, hits give low values 0.986 | S. cerevisiae deletion strains, locus YNR049C, strain mso1, hits give low values 0.987 | S. cerevisiae deletion strains, locus YNR052C, strain pop2, hits give low values 0.96 | S. cerevisiae deletion strains, locus YOL006C, strain TOP1, hits give low values 0.947 | S. cerevisiae deletion strains, locus YOL012C, strain htz1 0.784 | S. cerevisiae deletion strains, locus YOL147C, strain pex11, hits give low values 0.973 | S. cerevisiae deletion strains, locus YOR001W, strain rrp6, hits give low values 0.968 | S. cerevisiae deletion strains, locus YOR061W, strain CKA2, hits give low values 0.984 | S. cerevisiae deletion strains, locus YOR069W, strain VPS5, hits give low values 0.977 | S. cerevisiae deletion strains, locus YOR070C, strain gyp1, hits give low values 0.99 | S. cerevisiae deletion strains, locus YOR080W, strain dia2, hits give low values 0.992 | S. cerevisiae deletion strains, locus YOR083W, strain WHI5, hits give low values 0.969 | S. cerevisiae deletion strains, locus YOR106W, strain vam3, hits give low values 0.947 | S. cerevisiae deletion strains, locus YOR136W, strain idh2, hits give low values 0.98 | S. cerevisiae deletion strains, locus YOR144C, strain elg1, hits give low values 0.975 | S. cerevisiae deletion strains, locus YOR184W, strain ser1, hits give low values 0.959 | S. cerevisiae deletion strains, locus YOR231W, strain MKK1, hits give low values 0.982 | S. cerevisiae deletion strains, locus YOR265W, strain rbl2, hits give low values 0.982 | S. cerevisiae deletion strains, locus YOR270C, strain vph1, hits give low values 0.959 | S. cerevisiae deletion strains, locus YOR290C, strain snf2, hits give low values 0.955 | S. cerevisiae deletion strains, locus YOR316C, strain cot1, hits give low values 0.97 | S. cerevisiae deletion strains, locus YPL051W, strain arl3, hits give low values 0.984 | S. cerevisiae deletion strains, locus YPL055C, strain LGE1, hits give low values 0.985 | S. cerevisiae deletion strains, locus YPL078C, strain atp4, hits give low values 0.976 | S. cerevisiae deletion strains, locus YPL106C, strain sse1, hits give low values 0.963 | S. cerevisiae deletion strains, locus YPL240C, strain hsp82, hits give low values 0.974 | S. cerevisiae deletion strains, locus YPL241C, strain CIN2, hits give low values 0.997 | S. cerevisiae deletion strains, locus YPL256C, strain CLN2, hits give low values 0.974 | S. cerevisiae deletion strains, locus YPR119W, strain clb2, hits give low values 0.973 | S. cerevisiae deletion strains, locus YPR141C, strain kar3, hits give low values 0.961 | S. cerevisiae deletion strains, locus YPR163C, strain tif3, hits give low values 0.974 | S. cerevisiae deletion strains, locus YPR167C, strain met16, hits give low values 0.97 | S. cerevisiae deletion strains, strain wtn01, hits give low values 0.95 | S. cerevisiae strains, strain wild type, hits give low values 0.987
